The values that follow come from PubChem BioAssay AID2685 (National Center for Advancing Translational Sciences (NCATS), 2010).

In all, about 320,000 compounds went through this assay and about 2,100 (0.66%) were called active. Inconclusive results (about 53%) are left out. Calls follow the shape of the dose curve; as a rule, active = well fitted inhibition curve with a large enough effect in the signal ratio, with a control signal flat (not every such curve was filed as active); inconclusive = small, poorly fitted or top-dose-only effect, or effect the other way, or a change in a side signal; inactive = flat fitted curve, though single readings scatter; the % refers to the signal ratio. The list comes from a sample in which actives are over-represented; it also holds similar structures and randomly drawn compounds.
Potency is read from the fitted curve at half-maximal effect.

This assay is described as follows: qHTS Assay for Lipid Storage Modulators in Drosophila S3 Cells.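 As to cell number change: cells counted by Cell Tracker Red CMTPX staining in the red channel.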 As to lipid storage change, negative = inhibition: % is scaled to controls: 0 for no effect and ±100 for the full control effect. As to conditions: BODIPY lipid droplet fluorescence, 18-24 h, cells fed with added oleic acid; cell number change: measured here: cell count max response; series mostly up to 46.1 µM; lipid storage change, negative = inhibition: at the top concentration. The gist of the method:
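Laser-scanning cytometry quantifies lipid droplet accumulation (500–530 nm total intensity; droplet/cell object ratio) in oleic acid-fed (400 uM added) Drosophila S3 cells treated with a concentration series. 20 uM Triacsin C defined 100% inhibition.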
As for `Cc1ccc(/C=C2/SC(=S)N(CCC(=O)N3CCN(C)CC3)C2=O)cc1`, the “lipid storage change, negative = inhibition” value is -5.28% (inactive) and the cell number change was 1.31%.

For the molecule `O=C1c2ccccc2C(=O)C1c1ccc(Cl)cc1`, the “lipid storage change, negative = inhibition” value is -1.63% (inactive) and the cell number change was -2.4%. Regarding `Cc1c(C(=O)NCC2CCCO2)oc2ccc(S(=O)(=O)N3CC(C)CC(C)C3)cc12` (stereo not drawn), the lipid storage change, negative = inhibition was 16.1% [at 9.22 µM] (inactive). For `CCOC(=O)C1CCN(c2nc(-c3ccc(C)cc3)nc3ccccc23)CC1`, the “lipid storage change, negative = inhibition” value is 10.1% (inactive) and the cell number change was -12.1%. For `Cc1ccc(S(=O)(=O)Nc2ccc3nc(C)sc3c2)cc1`, the “lipid storage change, negative = inhibition” value is -16% (inactive) and the cell number change is -22.9%. In the case of `CCN(C(=O)CCN1C(=O)/C(=C/c2ccccc2)SC1=S)C1CCS(=O)(=O)C1` (stereo not drawn), the Potency is 18.4 µM (active) and the cell number change was -2.83%. Consider `CCN(CC)CCCN1C(=O)C(O)=C(C(=O)c2sc(C)nc2C)C1c1ccc(C)o1` (stereo not drawn), for which the “lipid storage change, negative = inhibition” value is 0.201% (inactive) and the cell number change is 0.178%. The corresponding values for `CCOc1ccc(/C=C2\SC(=S)N(CCC(=O)Nc3ccc(C(=O)O)cc3)C2=O)cc1` are -6.54% (inactive) and 8.29%. With `Cc1ccc2c(c1)/C(=C/c1ccc(F)cc1)C(=O)N2`, the “lipid storage change, negative = inhibition” value is 22% (inactive) and the cell number change was found to be 18%. With `COc1ccc(S(=O)(=O)N2CCOC2CNC(=O)C(=O)NCC(C)C)cc1` (stereo not drawn), the “lipid storage change, negative = inhibition” value was 23.8% (inactive) and the cell number change stood at -19.7%.

On to `CCOCCOc1cccc(C(=O)NC(C)c2ccc3ccccc3c2)c1` (stereo not drawn), for which the Potency was 13 µM (active) and the cell number change was determined as -6.8%. As for `COc1ccccc1CNC(=O)c1oc2ccc(S(=O)(=O)N3CCOCC3)cc2c1C`, the Potency is 29.1 µM (active) and the cell number change is -8.7%. Turning to `CCCC(=O)Nc1c(-c2ccccc2Cl)c(=O)c2ccccc2n1C`, the “lipid storage change, negative = inhibition” value was -11.9% (inactive) and the cell number change is 21.4%. As for `Fc1ccc(C2c3[nH]c4ccccc4c3CCN2Cc2cccn2-c2ncccn2)cc1` (stereo not drawn), the “lipid storage change, negative = inhibition” value is -15.7% (inactive) and the cell number change was determined as 1.18%. `CC(C)C1Oc2ccccc2N(CC(=O)N(Cc2ccncc2)Cc2ccco2)C1=O` (stereo not drawn): the “lipid storage change, negative = inhibition” value was 0.319% (inactive) and the cell number change came to -0.805%. The matching figures for `CCC/C(C)=N/NC(=O)c1ccccc1O`: -0.436% (inactive) and 9.25%. The corresponding values for `COc1ccccc1Nc1ccc([N+](=O)[O-])cn1` are 3.34% (inactive) and 25.6%. The corresponding values for `CC(CNC(=O)CCC(=O)N1CCOc2ccccc21)c1ccccc1` (stereo not drawn) are -12.8% (inactive) and 5.19%. In the case of `CC(C)(C)c1ccc(OCCC(=O)OCC(=O)Nc2cccnc2Cl)cc1`, the “lipid storage change, negative = inhibition” value is -4.76% (inactive) and the cell number change is -11.9%.

For `COC(=O)CNC(=O)c1cc(OC)cc(OC)c1`, the “lipid storage change, negative = inhibition” value is 0.076% (inactive) and the cell number change was 7%. Take `CC(C)(C)c1cc(S(=O)(=O)CCc2ccncc2)cc(C(C)(C)C)c1F`: the outcome was inactive and the cell number change is -5.56%.

For the molecule `COc1cccc(N(CC(=O)NCCSCc2ccc(Cl)cc2)S(C)(=O)=O)c1`, the “lipid storage change, negative = inhibition” value was -30.8% (inactive) and the cell number change was -16.4%. The corresponding values for `CC(C)(C)c1cc(OS(C)(=O)=O)ccc1O` are 9.4% (inactive) and -0.646%. As to `c1ccc(Cc2nnc3sc(-c4ccccn4)nn23)cc1`, the call was inactive.

On to `CCOc1cc(/C=C2\SC(=Nc3ccc(F)cc3)N(c3ccc(F)cc3)C2=O)ccc1OCC(=O)O`, for which the “lipid storage change, negative = inhibition” value is 11.8% (inactive) and the cell number change is -5.36%. With `Cc1ccc(-c2nc(CSc3nc4ccccc4c(=O)n3C)cs2)cc1`, the molecule was classed as inactive and the cell number change is 13.2%. For the molecule `Nc1c(-c2ccccc2)sc2ccc3ccccc3[n+]12`, the Potency is 1.3 µM (active) and the cell number change is 7.96%. As for `CC(C)CC(=O)NC1(C(F)(F)F)C(=O)Nc2c1c(=O)n(C)c(=O)n2C` (stereo not drawn), the Potency is 3.66 µM (active) and the cell number change turned out to be 2.2%. Regarding `COc1cccc(N2CCN(C(=O)CN3C(=O)NC4(CCCC4)C3=O)CC2)c1`, the “lipid storage change, negative = inhibition” value was -5.21% (inactive). Consider `CCOC(=O)c1nc(Nc2ccc(C(C)=O)cc2)c2ccccc2n1`, for which the “lipid storage change, negative = inhibition” value is -4.14% (inactive) and the cell number change was determined as -13.6%.

`CCc1cc(=O)oc2c(C)c(OCC(=O)N3CC[C@@]4(O)CCCC[C@H]4C3)ccc12`: the “lipid storage change, negative = inhibition” value was -24.5% (inactive) and the cell number change is 2.62%. With `CCOC(=O)Cn1cc([N+](=O)[O-])c(OC)n1`, the Potency is 23.1 µM (active) and the cell number change came out at -15%. As for `O=C1c2cccc3cccc(c23)C(=O)N1CC1CCN(S(=O)(=O)c2ccc(F)cc2)CC1`, the “lipid storage change, negative = inhibition” value is 0.656% (inactive) and the cell number change was 1.3%. Consider `COc1ccc2[nH]c(=O)c(CN(CCN(C)C)C(=O)NCc3ccccc3)cc2c1`, for which the outcome was inactive and the cell number change was found to be 17.8%. Take `COC(=O)c1ccc(-c2nc(O)c(C)s2)cc1`: the molecule was called inactive.

For `COc1ccc(C2CC(=O)N(CC(=O)NCC3CCCO3)c3ccccc3S2)cc1` (stereo not drawn), the “lipid storage change, negative = inhibition” value is 5.52% (inactive) and the cell number change was 0.213%. As to `Cc1[nH]c(C)c(S(=O)(=O)NCCc2ccccc2)c1C(=O)N1CCCCC1`, the Potency was 11.6 µM (active) and the cell number change was -13.9%.

Regarding `Cc1ccc(C(O)P(=O)(OC2CCCCC2)OC2CCCCC2)cc1` (stereo not drawn), the “lipid storage change, negative = inhibition” value is -12.5% (inactive) and the cell number change was determined as 22.2%. With `Cc1cc(O)cc2c1C(c1ccc(F)cc1)CC1(CC(C)(C)NC(=S)N1)O2` (stereo not drawn), the “lipid storage change, negative = inhibition” value is 15.9% (inactive) and the cell number change was 11.1%.

Turning to `Cc1ccc(S(=O)(=O)C2(C(=O)N3CCN(c4cc(C)ccc4C)CC3)CC2)cc1`, the “lipid storage change, negative = inhibition” value is 6.15% (inactive). With `Cc1ccc(CS(=O)(=O)c2ncc(Cl)c(C(=O)Nc3nnc(C(C)C)s3)n2)cc1`, the “lipid storage change, negative = inhibition” value is -92.2% (inactive) and the cell number change came out at -27.5%.

Take `O=C1CCCN1CCCNS(=O)(=O)c1ccc(F)c(F)c1`: the “lipid storage change, negative = inhibition” value was -21.9% (inactive) and the cell number change was found to be 3.84%. With `Clc1ccc(OCCCc2nc(-c3cccnc3)no2)c(Cl)c1`, the Potency is 14.6 µM (active) and the cell number change was -29.5%. For the molecule `COc1cccc(C(=O)NC23CC4CC(CC(C4)C2)C3)c1`, the “lipid storage change, negative = inhibition” value was 15.8% (inactive) and the cell number change is 26.5%.
